From PubChem BioAssay AID1159580 (chemical genetic matrix, 2015)
The campaign covered roughly 5,500 compounds. About 2,000 (36%) were called active. Roughly 18% stayed inconclusive and do not appear here. Cut-off read from the data, not from the text of the source: active = normalized growth mostly below about 0.91 (no sharp cut-off); inconclusive = no clear call, values can overlap the other calls; inactive = mostly above about 0.92. The list shows a part of the results.

Test: chemical genetic growth profiling, strain panel (AID 1159580);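 note: tested at 20 µM; growth read once vehicle control cultures reached saturation at 30 °C; 1 = growth at the plate median or of vehicle wells; lower values mean less growth of the strain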
Settings: growth OD
[1] = S. cerevisiae deletion strains, locus YBR021W, strain FUR4, hits give low values
[2] = S. cerevisiae deletion strains, locus YBR229C, strain ROT2, hits give low values
[3] = S. cerevisiae deletion strains, locus YCL029C, strain bik1, hits give low values
[4] = S. cerevisiae deletion strains, locus YDL035C, strain GPR1, hits give low values
[5] = S. cerevisiae deletion strains, locus YDL074C, strain BRE1, hits give low values
[6] = S. cerevisiae deletion strains, locus YDL101C, strain DUN1, hits give low values
[7] = S. cerevisiae deletion strains, locus YDL185W, strain tfp1, hits give low values
[8] = S. cerevisiae deletion strains, locus YDL192W, strain arf1, hits give low values
[9] = S. cerevisiae deletion strains, locus YDR101C, strain arx1, hits give low values
[10] = S. cerevisiae deletion strains, locus YDR162C, strain NBP2, hits give low values
[11] = S. cerevisiae deletion strains, locus YDR318W, strain mcm21, hits give low values
[12] = S. cerevisiae deletion strains, locus YDR388W, hits give low values
[13] = S. cerevisiae deletion strains, locus YDR502C, strain sam2, hits give low values
[14] = S. cerevisiae deletion strains, locus YER110C, hits give low values
[15] = S. cerevisiae deletion strains, locus YER155C, strain BEM2, hits give low values
[16] = S. cerevisiae deletion strains, locus YER167W, strain BCK2, hits give low values
[17] = S. cerevisiae deletion strains, locus YGL078C, strain dbp3, hits give low values
[18] = S. cerevisiae deletion strains, locus YGL086W, strain mad1, hits give low values
[19] = S. cerevisiae deletion strains, locus YGL248W, strain PDE1, hits give low values
[20] = S. cerevisiae deletion strains, locus YGR135W, strain pre9, hits give low values
[21] = S. cerevisiae deletion strains, locus YGR252W, strain gcn5, hits give low values
[22] = S. cerevisiae deletion strains, locus YHR079C, strain IRE1 (second series), hits give low values
[23] = S. cerevisiae deletion strains, locus YHR094C, strain hxt1, hits give low values
[24] = S. cerevisiae deletion strains, locus YHR129C, strain ARP1, hits give low values
[25] = S. cerevisiae deletion strains, locus YHR200W, strain rpn10, hits give low values
[26] = S. cerevisiae deletion strains, locus YIL066C, strain RNR3, hits give low values
[27] = S. cerevisiae deletion strains, locus YIL073C, strain SPO22, hits give low values
[28] = S. cerevisiae deletion strains, locus YIL125W, strain kgd1, hits give low values
[29] = S. cerevisiae deletion strains, locus YIR030C, strain dcg1, hits give low values
[30] = S. cerevisiae deletion strains, locus YJL095W, strain BCK1, hits give low values
[31] = S. cerevisiae deletion strains, locus YJL134W, strain LCB3, hits give low values
[32] = S. cerevisiae deletion strains, locus YJL168C, strain set2, hits give low values
[33] = S. cerevisiae deletion strains, locus YJL187C, strain SWE1 (second series), hits give low values
[34] = S. cerevisiae deletion strains, locus YKL009W, strain mrt4, hits give low values
[35] = S. cerevisiae deletion strains, locus YKL068W, hits give low values
[36] = S. cerevisiae deletion strains, locus YKL085W, strain MDH1 (second series), hits give low values
[37] = S. cerevisiae deletion strains, locus YKL085W, strain MDH1, hits give low values
[38] = S. cerevisiae deletion strains, locus YKR001C, strain vps1, hits give low values
[39] = S. cerevisiae deletion strains, locus YLR039C, strain RIC1, hits give low values
[40] = S. cerevisiae deletion strains, locus YLR058C, strain SHM2, hits give low values
[41] = S. cerevisiae deletion strains, locus YLR102C, strain apc9, hits give low values
[42] = S. cerevisiae deletion strains, locus YLR262C, strain YPT6, hits give low values
[43] = S. cerevisiae deletion strains, locus YLR268W, strain sec22, hits give low values
[44] = S. cerevisiae deletion strains, locus YLR371W, strain rom2, hits give low values
[45] = S. cerevisiae deletion strains, locus YLR418C, strain cdc73, hits give low values
[46] = S. cerevisiae deletion strains, locus YML016C, strain PPZ1, hits give low values
[47] = S. cerevisiae deletion strains, locus YML032C, strain rad52, hits give low values
[48] = S. cerevisiae deletion strains, locus YML124C, strain tub3, hits give low values
[49] = S. cerevisiae deletion strains, locus YMR078C, strain ctf18, hits give low values
[50] = S. cerevisiae deletion strains, locus YMR223W, strain ubp8, hits give low values
[51] = S. cerevisiae deletion strains, locus YMR263W, strain SAP30, hits give low values
[52] = S. cerevisiae deletion strains, locus YMR307W, strain GAS1, hits give low values
[53] = S. cerevisiae deletion strains, locus YNL067W, strain RPL9B, hits give low values
[54] = S. cerevisiae deletion strains, locus YNL233W, strain BNI4, hits give low values
[55] = S. cerevisiae deletion strains, locus YNL250W, strain rad50, hits give low values
[56] = S. cerevisiae deletion strains, locus YNL271C, strain bni1, hits give low values
[57] = S. cerevisiae deletion strains, locus YNL298W, strain CLA4, hits give low values
[58] = S. cerevisiae deletion strains, locus YNL307C, strain MCK1, hits give low values
[59] = S. cerevisiae deletion strains, locus YNR052C, strain pop2, hits give low values
[60] = S. cerevisiae deletion strains, locus YOL012C, strain htz1
[61] = S. cerevisiae deletion strains, locus YOL147C, strain pex11, hits give low values
[62] = S. cerevisiae deletion strains, locus YOR061W, strain CKA2, hits give low values
[63] = S. cerevisiae deletion strains, locus YOR069W, strain VPS5, hits give low values
[64] = S. cerevisiae deletion strains, locus YOR136W, strain idh2, hits give low values
[65] = S. cerevisiae deletion strains, locus YOR144C, strain elg1, hits give low values
[66] = S. cerevisiae deletion strains, locus YOR184W, strain ser1, hits give low values
[67] = S. cerevisiae deletion strains, locus YOR316C, strain cot1, hits give low values
[68] = S. cerevisiae deletion strains, locus YPL241C, strain CIN2, hits give low values
[69] = S. cerevisiae deletion strains, locus YPR119W, strain clb2, hits give low values
[70] = S. cerevisiae deletion strains, locus YPR141C, strain kar3, hits give low values
[71] = S. cerevisiae deletion strains, locus YPR163C, strain tif3, hits give low values
[72] = S. cerevisiae deletion strains, locus YPR167C, strain met16, hits give low values
[73] = S. cerevisiae deletion strains, strain wtn01, hits give low values

Measured: normalized growth

CC(=O)OC1CC(OC(C)=O)C2(C)C(CC(OC(C)=O)C3(C)C2CCC2(C)C(c4ccoc4)CC4OC423)C1(C)C (centres undefined)
inactive: [1] 0.998 | [2] 1 | [3] 1 | [4] 1.01 | [5] 1.02 | [6] 1.03 | [7] 1.01 | [8] 1.01 | [9] 0.998 | [10] 1.01 | [11] 1 | [12] 1.01 | [13] 1.02 | [14] 1.01 | [15] 1 | [16] 1.01 | [17] 1.02 | [18] 0.997 | [19] 1.01 | [20] 1.04 | S. cerevisiae deletion strains, locus YGR229C, strain SMI1, hits give low values 1.02 | [21] 0.998 | [22] 1.01 | [23] 1.01 | [24] 1.02 | [25] 1.01 | [26] 1.01 | [27] 1.05 | [28] 1.01 | [29] 1 | [30] 1.04 | [31] 1.01 | [32] 1.01 | [33] 1.02 | S. cerevisiae deletion strains, locus YJR043C, strain POL32, hits give low values 0.981 | [34] 0.984 | [35] 1 | [36] 1.01 | [37] 1.01 | [38] 1 | [39] 1.01 | [40] 1.01 | [41] 1.01 | [42] 0.927 | [43] 0.994 | S. cerevisiae deletion strains, locus YLR330W, strain CHS5, hits give low values 1.02 | S. cerevisiae deletion strains, locus YLR342W, strain FKS1 (second series), hits give low values 1 | [44] 1.02 | [45] 1.02 | [46] 1.01 | [47] 1.01 | [48] 1 | [49] 1.01 | [50] 1.01 | [51] 1.02 | [52] 1.01 | [53] 1.03 | S. cerevisiae deletion strains, locus YNL153C, strain GIM3, hits give low values 1.03 | [54] 0.986 | [55] 1.01 | [56] 0.998 | [57] 1.02 | [58] 1.02 | [59] 1.01 | [60] 0.881 | [61] 0.996 | [62] 1 | [63] 1.01 | [64] 1 | [65] 0.999 | [66] 0.982 | [67] 1.01 | [68] 1.01 | [69] 1 | [70] 1.02 | [71] 1.01 | [72] 1.01 | [73] 0.997

CC1(C)C(O)CC(O)C2(C)C1CC(O)C1(C)C2CCC2(C)C(c3ccoc3)CC3OC321 (centres undefined)
inactive: [1] 0.936 | [2] 1.01 | [3] 1 | [4] 0.969 | [5] 0.973 | [6] 1 | S. cerevisiae deletion strains, locus YDL134C, strain PPH21, hits give low values 0.992 | [7] 1.02 | [8] 1 | [9] 0.987 | [10] 0.998 | [11] 1 | [12] 1.01 | [13] 0.998 | S. cerevisiae deletion strains, locus YEL061C, strain CIN8, hits give low values 0.997 | [14] 1.02 | [15] 0.996 | [16] 1 | [17] 1.01 | [18] 0.99 | [19] 1 | S. cerevisiae deletion strains, locus YGR078C, strain PAC10, hits give low values 0.991 | [20] 0.997 | [21] 0.981 | S. cerevisiae deletion strains, locus YHR030C, strain SLT2, hits give low values 1.01 | [22] 1.02 | [23] 1.01 | [24] 0.998 | [25] 1 | [26] 0.99 | [27] 1.04 | [28] 1.01 | [29] 1.02 | [30] 0.978 | [31] 0.998 | [32] 1.01 | [33] 0.996 | [34] 0.982 | [35] 1.01 | [36] 0.996 | [37] 0.996 | [38] 0.99 | [39] 1.03 | [40] 0.998 | [41] 1 | [42] 1.01 | [43] 0.993 | [44] 0.994 | [45] 0.983 | [46] 1 | [47] 1.01 | [48] 1.01 | [49] 1.02 | [50] 0.989 | [51] 1.01 | [52] 0.991 | [53] 1 | S. cerevisiae deletion strains, locus YNL128W, strain TEP1, hits give low values 0.998 | [54] 0.978 | [55] 1.01 | [56] 1.01 | [57] 1.01 | [58] 1.03 | S. cerevisiae deletion strains, locus YNL322C, strain KRE1, hits give low values 0.996 | [59] 1 | [60] 1.12 | [61] 1 | [62] 1 | [63] 1 | [64] 0.998 | [65] 1.02 | [66] 0.976 | [67] 1.01 | S. cerevisiae deletion strains, locus YPL055C, strain LGE1, hits give low values 0.988 | [68] 0.997 | [69] 1.01 | [70] 1.02 | [71] 1.01 | [72] 1.01 | [73] 0.986 | S. cerevisiae strains, strain wild type, hits give low values 0.972
